Laboratory results published in PubChem BioAssay (NCI).
This is part of a sample that, as a whole, favours compounds with a hit. Of some 79,000 tested, about 15% had one in any assay. Active and inactive are the calls of the source. No stated cut-off is given here; in the data, active means growth inhibition above about 70%; inactive means the rest.

Columns and labels:
[1] = NCI Yeast Anticancer Drug Screen. Data for the rad50 strain (AID 155);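 further: 0% = growth of vehicle-only cultures of the same strain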; details: S. cerevisiae rad50 strain growth inhibition; at 50.0 µM; active compounds read high
Summary of the method: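 Vehicle-treated cultures provide the reference for the growth inhibition reported for compound-exposed, repair-deficient yeast.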

[2] = NCI Yeast Anticancer Drug Screen. Data for the mec2-1 strain (AID 157); details: S. cerevisiae mec2-1 strain, at 50.0 µM, active compounds read high
Summary of the method: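 Using mec2-1 yeast: add compound, measure growth, express inhibition versus vehicle-treated cultures.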

[3] = NCI Yeast Anticancer Drug Screen. Data for the sgs1 mgt1 strain (AID 161);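 further: 0% = growth of cultures given vehicle only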; details: S. cerevisiae sgs1 mgt1 strain, at 50.0 µM, active compounds read high
Summary of the method: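 Compounds are added to genetically altered yeast, and growth is compared with cultures given vehicle alone to give percent inhibition.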

[4] = NCI Yeast Anticancer Drug Screen. Data for the cln2 rad14 strain (AID 165);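 further: 0% = growth equal to vehicle treated cultures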; details: S. cerevisiae cln2 rad14 strain, at 50.0 µM, active compounds read high
Summary of the method: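 Yeast strain cln2 rad14, bearing defects in cell cycle control and DNA repair, serves as the test system; values reflect growth inhibition compared with vehicle.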

[5] = NCI Yeast Anticancer Drug Screen. Data for the bub3 strain (AID 167); details: S. cerevisiae bub3 mutant strain, at 50.0 µM, active compounds read high
Summary of the method: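 Mutant yeast screening strain plus compound; vehicle-treated cultures serve as the 0% inhibition reference.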

[6] = NCI Yeast Anticancer Drug Screen. Data for the mlh1 rad18 strain (AID 175); details: S. cerevisiae mlh1 rad18 strain growth inhibition; at 50.0 µM; active compounds read high
Summary of the method: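 Steps: expose repair-defective yeast to compound; measure growth; express inhibition against vehicle-treated controls.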

Measured: growth inhibition

COc1ccc2cc1Oc1ccc(cc1)CC1c3c(cc(OC)c4c3Oc3cc5c(cc3O4)CCNC5C2)CCN1C (stereo unspecified)
inactive: [1] -15.9% | [2] -31.6% | [3] -12.2% | [4] -1.1% | [5] -38.8% | [6] -25.1%

O=c1[nH]cc(F)c(=S)[nH]1
inactive: [1] -9.85% | [2] -16.5% | [3] -5.9% | [4] -16.4% | [5] 6.2% | [6] -23.9%

C1=COC(C=Nc2ccccc2)CC1 (stereo unspecified)
inactive: [1] -12.3% | [2] 13.8% | [3] 4.5% | [4] -18.2% | [5] 15.8% | [6] -12.6%

CC(C)=NNc1snnc1C(N)=O
inactive: [1] 13.2% | [2] 26.9% | [3] 13.3% | [4] -2% | [5] -13.2% | [6] 28.4%

CCOc1ccc(C(CC)c2cc3c(cc2OC)OCO3)cc1 (stereo unspecified)
inactive: [1] -1.95% | [2] -0.1% | [3] -9.35% | [4] -42.8% | [5] 6% | [6] -1.7%

Cn1c2c(c3ccccc31)CC1c3c(c4ccccc4n3C)CC21 (stereo unspecified)
inactive: [1] -79% | [2] -51% | [3] -49% | [4] -26.2% | [5] -18.6% | [6] -45.4%

Cc1ccc(S(=O)(=O)NC(=O)Nc2c(-c3nc4ccccc4s3)[n+]([O-])c3ccccc3[n+]2[O-])cc1
inactive: [1] 27.8% | [2] 5.5% | [3] 15.2% | [4] 30.4% | [5] 10.1% | [6] 18.9%

N#CCCn1c2ccccc2c2ccccc21
inactive: [1] -6.45% | [2] 27.5% | [3] 2.95% | [4] 26.5% | [5] -1.65% | [6] -0.5%

CCS(=O)O
inactive: [1] -21.2% | [2] 15.9% | [3] 1.3% | [4] -4.25% | [5] -6.8% | [6] -8.9%

COC1OC2COC(C)(C)OC2C1OS(=O)(=O)c1ccc(C)cc1 (stereo unspecified)
inactive: [1] -1.75% | [2] 12.6% | [3] 6.4% | [4] -17.1% | [5] -0.5% | [6] 29.6%

SCCNCc1ccccn1
inactive: [1] -22.1% | [2] -36.1% | [3] -17.4% | [4] 14.3% | [5] -37.4% | [6] -3.65%

Nc1cc(Cc2ccccc2)ccc1O
inactive: [1] 42.5% | [2] 25.8% | [3] 58.8% | [4] 18.8% | [5] 31.2% | [6] 46.7%

Nc1ncnc2c1nnn2C1CCC(CP(=O)(O)O)C1 (stereo unspecified)
inactive: [1] 8.05% | [2] 4.45% | [3] -4.65% | [4] 17.9% | [5] 7.3% | [6] 21.6%

C=CCNC(=S)N(Cc1ccccc1)Cc1ccccc1
active: [1] 86.2% | [2] 80% | [3] 91.9% | [4] 82.9% | [5] 88.7% | [6] 86.5%

CCOC(=O)c1sc(C(=O)OCC)c(O)c1O
inactive: [4] 58.4%
active: [1] 97% | [2] 95.5% | [3] 97.8% | [5] 95.7% | [6] 97%

Cc1cc(Cl)ccc1OCCCC(=O)NC(Cc1ccccc1)C(=O)O (stereo unspecified)
inactive: [1] 4.85% | [2] 8.95% | [3] -2.15% | [4] 27.5% | [5] -4.2% | [6] 0%

Clc1ccc(Cc2ccc(Br)cc2)cc1
inactive: [1] 43.6% | [2] -10.3% | [3] 38.5% | [4] 2.45% | [5] 49% | [6] 13.2%

N#CC1(C(c2cccc3ccccc23)c2cccc3ccc4ccccc4c23)CC(=O)OC1=O (stereo unspecified)
inactive: [1] 5.25% | [2] -11.4% | [3] 14.1% | [4] 12.1% | [5] -2.55% | [6] 9.65%

O=Cc1ccc(/C=C/C(=O)O)cc1
inactive: [1] -1.55% | [2] -10.1% | [3] -4.85% | [4] 5.9% | [5] -8.55% | [6] 1.1%

OCC1OCOC1C1OCOC1CO (stereo unspecified)
inactive: [1] 0.55% | [2] 4.35% | [3] 3.95% | [4] 2.9% | [5] -2.55% | [6] -3.45%

CCN(S(C)(=O)=O)S(C)(=O)=O
inactive: [1] -7.5% | [2] -2.5% | [3] -4.65% | [4] -37% | [5] 9.55% | [6] -15.8%

Cc1c(Cl)cc([N+](=O)[O-])cc1Cl
inactive: [1] -13.2% | [2] 13.7% | [3] -11.8% | [4] 17.1% | [5] -3.45% | [6] 5.25%

CC(O)CN=Cc1ccccc1 (stereo unspecified)
inactive: [1] -16.6% | [2] 21.9% | [3] -11.2% | [4] -41.4% | [5] -11.5% | [6] -18.8%

BrCCCC1CCCCC1
inactive: [1] -23.6% | [2] -41.7% | [3] -13.2% | [4] 2.1% | [5] -14.6% | [6] -14.7%

Fc1ccccc1C(Nc1nc2ccccc2s1)Nc1nc2ccccc2s1
inactive: [1] 13.4% | [2] 6.05% | [3] -7.3% | [4] -0.3% | [5] -3.15% | [6] 1.35%

COC1=C(C(=O)OC(C)(C)C)[C@]2(C)C(C(=O)OC(C)(C)C)C(OC)=C(C(=O)OC(C)(C)C)[C@]2(C)C1C(=O)OC(C)(C)C (stereo partly specified)
inactive: [1] 30.6% | [2] 15.4% | [3] 22.8% | [4] 17.6% | [5] -3.25% | [6] 29.9%

COC(=O)C1OC1(C)c1ccccc1 (stereo unspecified)
inactive: [1] 2.3% | [2] 4.6% | [3] -0.25% | [4] -0.35% | [5] -1.95% | [6] -2.55%

O=C(CCc1nnc2s/c(=C\c3ccccc3)c(=O)n12)Nc1cc(Cl)ccc1Cl
inactive: [1] -30.9% | [2] -1.6% | [3] -18.4% | [4] 16.4% | [5] 4.95% | [6] -1.45%

Cc1c(/C=N/N(C)C)oc2c1cc(O)c1ncccc12
inactive: [1] 2.95% | [2] -4.4% | [3] 20.4% | [4] -1.9% | [5] 4.65% | [6] 2.35%

CN1CC(O)C(C(=O)NC23CC4CC(CC(C4)C2)C3)C1 (stereo unspecified)
inactive: [1] 30.8% | [2] 4.15% | [3] 11.8% | [4] 14.1% | [5] 10.4% | [6] 30.2%

COc1ccc(N=Cc2ccc(C=Nc3ccc(OC)cc3OC)cc2)c(OC)c1
inactive: [1] 10.6% | [2] -21.6% | [3] 5.15% | [4] 7.7% | [5] -5.45% | [6] -1.9%

CCCCCCCCCCCCCCCCOc1ccc(/C=N/Nc2ccccc2)cc1OC
inactive: [1] -20.1% | [2] -22.2% | [3] -25.9% | [4] 0.95% | [5] -32% | [6] -13.6%

O=C(O)c1ccc(C(=O)O)nc1
inactive: [1] -39.7% | [2] -4.75% | [3] 0.95% | [4] -14.4% | [5] 4.8% | [6] -1.35%

OC1CCC2CCCC2C1 (stereo unspecified)
inactive: [1] 1.6% | [2] -1.7% | [3] -2.2% | [4] 1% | [5] -8.6% | [6] -1.2%

O=C(OCC1CCCO1)c1ccccc1Cl (stereo unspecified)
inactive: [1] 11.8% | [2] -10.2% | [3] -0.95% | [4] -6.6% | [5] 7.2% | [6] 0%

C=CCn1c(=S)sc2ccccc21
inactive: [1] 14.8% | [2] 13.3% | [3] 12.8% | [4] 17.7% | [5] -7.65% | [6] -1.95%

OCC1COc2ccc(Cl)cc2O1 (stereo unspecified) (tested in a mixture with another compound)
inactive: [1] -10.3% | [2] -7.3% | [3] 2.65% | [4] 16.8% | [5] 6.85% | [6] 4.8%

CCOc1ccc2c(c1)nc1ccccc1[n+]2C
inactive: [1] 21.6% | [2] 15.4% | [3] 22% | [4] 25.5% | [5] 52.4% | [6] 39.9%

CC(C)(C)C(=O)OCCN(CCOC(=O)C(C)(C)C)C(=O)COC(=O)C(C)(C)C
inactive: [1] 31.4% | [2] -0.95% | [3] 21.1% | [4] 20.7% | [5] -3.25% | [6] 20.4%

CN(C)CCNc1ccc2ncn3c4ccccc4c(=O)c1c23
inactive: [1] 13.4% | [2] -0.35% | [3] -4.95% | [4] 27.1% | [5] -0.1% | [6] 46.5%

OCc1ccc(Cl)cc1Cl
inactive: [1] 6.55% | [2] -0.25% | [3] -11.4% | [4] 10.3% | [5] -51.1% | [6] -27.9%
